Experimental data as given in PubChem BioAssay AID720504 (National Center for Advancing Translational Sciences (NCATS), 2013).
In all, about 360,000 compounds went through this assay and about 10,000 (2.8%) were called active. Not shown: some 4% with an inconclusive outcome. Shown is part of a subset that was picked to be rich in actives. Unmarked numbers belong to inactive results. Calls follow the shape of the dose curve; as a rule, active = well fitted inhibition curve with a large enough effect; inconclusive = small, poorly fitted or top-dose-only effect; inactive = flat fitted curve, though single readings scatter.

The compounds below were run against Serine/threonine-protein kinase PLK1 (Homo sapiens) (UniProt P53350) (assay: qHTS for Inhibitors of PLK1-PDB (polo-like kinase 1 - polo-box domain): Primary Screen). Conditions: Plk1 PBD binding of FITC phosphopeptide, fluorescence polarization.
% is scaled to controls: 0 for no effect and ±100 for the full control effect; potency is read from the fitted curve at half-maximal effect.
Also: nearly all actives have a fitted effect of over 65% in size.
For max response, negative = inhibition in this document: series mostly up to about 57 µM.

Sequence of Serine/threonine-protein kinase PLK1 (Homo sapiens) (P53350 whole entry, looked up, the tested form may be a part): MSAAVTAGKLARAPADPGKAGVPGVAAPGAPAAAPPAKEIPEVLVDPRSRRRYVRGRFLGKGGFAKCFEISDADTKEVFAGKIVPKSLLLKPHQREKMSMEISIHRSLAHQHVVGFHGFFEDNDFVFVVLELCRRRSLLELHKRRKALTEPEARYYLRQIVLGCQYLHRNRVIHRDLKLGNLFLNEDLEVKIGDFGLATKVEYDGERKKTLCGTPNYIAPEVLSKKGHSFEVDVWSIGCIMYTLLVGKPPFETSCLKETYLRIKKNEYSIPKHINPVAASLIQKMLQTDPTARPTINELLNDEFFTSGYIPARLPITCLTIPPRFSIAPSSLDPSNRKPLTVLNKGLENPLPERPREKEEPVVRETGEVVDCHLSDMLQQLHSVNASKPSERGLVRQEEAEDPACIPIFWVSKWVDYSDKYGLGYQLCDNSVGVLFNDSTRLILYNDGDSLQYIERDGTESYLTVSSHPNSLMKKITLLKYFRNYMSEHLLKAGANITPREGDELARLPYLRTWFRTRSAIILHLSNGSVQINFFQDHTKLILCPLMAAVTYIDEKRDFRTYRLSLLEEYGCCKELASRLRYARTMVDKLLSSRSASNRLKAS

SMILES	max response, negative = inhibition	Potency
CCCNC(=O)C1(C)CCCN(Cc2cccc(C(F)(F)F)c2)C1 (centres undefined)	-5.05%	
Cc1nc2c(C(=O)NCc3ccc4c(c3)OCO4)c[nH]n2c(=O)c1Cc1ccccc1F		21.2 µM (active)
O=C(Nc1ccccc1-c1ccccc1)c1ccccc1[N+](=O)[O-]	-3.58%	
O=C1CCCc2nn(-c3ccccc3)nc21	-8.07%	
Nc1nc2c(ncn2[C@@H]2O[C@H](CNCc3ccc(OCCCN4CCOCC4)cc3)[C@@H](O)[C@H]2O)c(=O)[nH]1	-2.1%	
Cc1ccc(NC(=O)Cn2c(C)csc2=O)cc1	-1.66%	
CC(C)CN1C(=O)CN(S(C)(=O)=O)CC1(C)C(=O)NCc1ccccc1 (centres undefined)	4.65%	
COC(=O)C1=CN(C)C=C(C(=O)OC)C1c1ccc(Cl)cc1Cl	2.45%	
O=C(Nc1cccc2cccnc12)c1ccc2sc([C@H]3C[C@H](O)[C@@H](CO)O3)nc2c1	3.77%	
C[C@@H]1CN([C@@H](C)CO)C(=O)c2c(c3ccccc3n2C)-c2ccccc2CO[C@H]1CN(C)C(=O)C1CC1	-5.93%	
COc1ccccc1-n1c(=S)[nH]c2c(sc(=S)n2-c2ccc(C)cc2C)c1=O		6.7 µM (active)
Cc1ccc(C)c(S(=O)(=O)N2CC(=O)Nc3ccccc32)c1		23.8 µM (active)
CCN(C(=O)COC(=O)Cc1c(F)cccc1Cl)c1c(N)n(Cc2ccccc2)c(=O)[nH]c1=O	4.8%	
CCn1c(COc2c(C)cccc2C)nnc1SCc1nc2ccccc2c(=O)[nH]1	-11.4%	
COc1cccc(NC(=O)Cn2cnc3sc(C)c(S(=O)(=O)N4CCN(C)CC4)c3c2=O)c1		8.44 µM (active)
O[C@H]1C[C@H](c2ccc(Cl)cc2)N(Cc2cccs2)C[C@@H]1n1cc(C2CC2)nn1	-4.6%	
O=C(COc1ccccc1F)Nc1nc(-c2ccccn2)cs1		11.9 µM (active)
COC(=O)c1nc(NC(=O)c2ccc(C(C)(C)C)cc2)n[nH]1		3.77 µM (active)
Cc1oc(-c2cccc(Cl)c2)[n+]([O-])c1C		29.9 µM (active)
CCOC(=O)c1ccc(NC(=O)C2CC(=O)N(c3ccc4c(c3)OCCO4)C2)cc1 (centres undefined)	-3.19%	

SMILES	max response, negative = inhibition	Potency
Cc1cccc(N2C(=O)CC(SC(N)=Nc3ccccc3)C2=O)c1 (centres undefined)		23.8 µM (active)
C#CCOc1ccccc1/C=C1/C(=O)ON=C1C		2.38 µM (active)
O=C(C1=C(O)C(=O)N(c2ncccn2)C1c1cccs1)c1ccco1 (centres undefined)	-18.5%	
COc1ccc(CC(=O)NCC(=O)N/N=C/c2cc(Br)ccc2OC)cc1	0.444%	
O=C(Nc1ccccc1-c1nnn(CC(=O)N2CCN(c3ccccc3)CC2)n1)c1cccs1	-6.64%	
NS(=O)(=O)c1ccc(NC(=S)N2CCCC2)cc1	-13.8%	
Cc1c(NC(=O)CSc2nnnn2-c2ccc(C(=O)O)cc2)c(=O)n(-c2ccccc2)n1C	-21.9%	
N#CCCN(C(=O)Nc1ccc(Cl)c(Cl)c1)C1CCCCC1	9.26%	
O=C(CSc1ncn[nH]1)Nc1nc2c(F)c(F)c(F)cc2s1	-14.3%	
COc1ccc(CNC(=O)C2CCN(S(=O)(=O)c3ccc(SC)cc3)CC2)cc1	-7.7%	
Cc1cc(C)c(NC(=O)CN2CCCCCC2)c(C)c1	-2.23%	
COc1cccc(NC(=O)C2(C)CCN2C(=O)CCC2CCCC2)c1 (centres undefined)	1.49%	
COC(=O)C(NS(=O)(=O)c1ccc(F)cc1)c1ccccc1 (centres undefined)	-18.8%	
O=C(COC(=O)c1ccccc1)Nc1cccc(S(=O)(=O)N2CCOCC2)c1	10.6%	
CCCCOCCCNC(=O)C[C@@H]1C[C@@]2(C(=O)OC)CCCCC=C2N(CCC2=CCCCC2)C1=O	1.64%	
CN(C)c1cc(-c2ccc(F)cc2)oc(=O)c1Cl	-4.6%	
O=C(Nc1n[nH]c(C(F)(F)F)n1)c1cccs1	-23.4%	
O=C(C=CC(=O)Nc1ccc(F)cc1F)Nc1ccc(F)cc1F	0.443%	
Cc1nn(-c2ccccc2)c(C)c1C(=O)OCC(=O)NC(=O)NC1CCCCC1		21.2 µM (active)
CC(C)(C)OC(=O)N1CCN(C(=O)c2[nH]c(C(F)(F)F)nc2-c2ccccc2)CC1	1.58%	

SMILES	max response, negative = inhibition	Potency
Cc1cccc(C(=O)NC2CCN(CC(=O)Nc3cccc(Cl)c3)CC2)c1	-8.54%	
Cc1ccc2c(c1)C(c1ccccc1)N(C(=O)c1ccc(F)cc1)CC(=O)N2 (centres undefined)	-0.372%	
CS(=O)(=O)c1ccc(Cl)c(NC(=O)COC(=O)c2ncc(Cl)c(Cl)c2Cl)c1	-10.8%	
O=C(NCCN1CCOCC1)C1CCN(S(=O)(=O)c2ccccc2)CC1	1.1%	
COC(=O)c1c(NC(=O)C(=O)N2CCCCC2)sc2c1CC(C)(C)OC2	-13.1%	
CC(C)[C@H](NC(=O)c1ccccc1F)C(=O)Nc1cccc(S(=O)(=O)N2CCOCC2)c1	2.03%	
Cc1cnc(NC(=O)CSc2nnc(-c3ccc(Cl)cc3Cl)n2N)s1		23.8 µM (active)
CCc1nc2ccc(C(=O)N(C)CCN(C)C)cn2c1N(CC)CCOC	-14.3%	
CCc1nc2c(OCc3ccccc3)cccn2c1N(C)C(=O)c1ccco1	3.35%	
CCCN(CCC)C(=O)C1c2ccccc2Oc2ccccc21	-4.59%	
Cc1no[n+]([O-])c1COc1ccccc1/C=C1\NC(=S)NC1=O	-11.5%	
CCOc1ccc(NC(=O)c2cc(C)nc3ccccc23)cc1	-0.67%	
COC(=O)C[C@@H]1C=C[C@@H](NS(=O)(=O)c2cccc(OC)c2)[C@@H](CO)O1	-1.82%	
Cc1ccc(CC2(C)C(=O)Nc3ccc(OC(F)(F)F)cc32)cc1 (centres undefined)	0.395%	
CC1(C(=O)NS(=O)(=O)c2cccc(F)c2)CCN1C(=O)c1cccc2ccccc12 (centres undefined)	-0.565%	
Cc1noc(C)c1-c1ccc(C(=O)NCc2ccncc2)c2occc12	-3.63%	
CC(=O)c1cccc(NC(=O)c2cc(C)nn2-c2ccccc2)c1	5.02%	
COC(=O)[C@@]12C[C@@H](CC(=O)N3CCC(c4ccccc4)CC3)C(=O)N(Cc3ccccc3)C1=CCC(C)(C)C2	-1.16%	
O=C(Nc1ccc(N2CCCCC2)cc1)c1cc(S(=O)(=O)N2CCOCC2)ccc1F	1.97%	
